This is a sample that favours compounds with a hit; in the whole collection about 1.4% have one here.
PKM2 activator: qHTS Assay for Activators of Human Muscle isoform 2 Pyruvate Kinase | purified PKM2, Kinase-Glo ATP luminescence, activation; response scale: 0% is enzyme alone, no compound | Potency, µM (top dose mostly 57.5 µM), inactives show at the top dose activation, usual class: activators | hit rate 0.34% among 260,000; note: potency is the fitted concentration of half-maximal effect; % is set by controls: 0 for no effect and ±100 for the full control effect; nearly all actives have a fitted effect of over 55% in size
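Kinase-Glo luminescence reports ATP generated from ADP (0.1 mM) and PEP (0.5 mM) by purified hPK-M2 after 1 h at room temperature, pH 7.2 imidazole buffer; intermediate enzyme activity allows detecting inhibitors and activators.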
LDHA inh: qHTS assay for inhibitors of human lactate dehydrogenase; purified LDHA, NADH/diaphorase-resazurin fluorescence; hits give low values; activity change, % (values are at about 110 or 230 µM); hit rate 0.15% among 480,000; AID 1347041, 2019; in the data active = activity change below about -30%; inconclusive = mostly about -25% to -30%;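 note: plate controls were DMSO wells for no effect and wells without enzyme for full effect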
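LDH5 2 nM; NADH 0.06 mM, pyruvate 0.2 mM; 200 mM Tris pH 7.4, EDTA, Tween-20; 5 min RT. Detection: diaphorase 0.133 mg/mL + resazurin 37 µM, fluorescence ex540/em590 at 0 and 20 min; normalized to enzyme-free and DMSO wells.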
mIDH1 inhibitor: qHTS for Inhibitors of mutant isocitrate dehydrogenase 1 (IDH1): qHTS; Isocitrate dehydrogenase [NADP] cytoplasmic (Homo sapiens), O75874; IDH1-R132H enzyme, NADPH consumption, diaphorase/resazurin fluorescence; Potency, µM (titrated, usually from 76.6 µM), inactives show at the highest dose activity change, negative = inhibition, actives largely listed as inhibitors; hit rate 0.093% among 390,000; AID 602179, 2012; note: potency is the fitted concentration of half-maximal effect; % is set by controls: 0 for no effect and ±100 for the full control effect; nearly all actives have a fitted effect of over 65% in size
Target sequence (O75874 whole entry R132H, stated change not applied): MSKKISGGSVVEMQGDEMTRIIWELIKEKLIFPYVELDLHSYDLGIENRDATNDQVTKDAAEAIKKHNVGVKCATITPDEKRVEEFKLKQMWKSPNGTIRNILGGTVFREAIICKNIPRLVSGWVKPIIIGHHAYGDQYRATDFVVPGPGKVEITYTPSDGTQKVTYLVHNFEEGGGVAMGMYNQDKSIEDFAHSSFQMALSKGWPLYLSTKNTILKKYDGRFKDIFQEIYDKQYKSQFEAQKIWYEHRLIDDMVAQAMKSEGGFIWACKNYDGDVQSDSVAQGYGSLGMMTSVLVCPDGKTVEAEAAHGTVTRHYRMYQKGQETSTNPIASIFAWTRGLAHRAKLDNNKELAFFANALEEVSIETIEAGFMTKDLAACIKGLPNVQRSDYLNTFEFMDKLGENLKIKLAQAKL
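IDH1-R132H (0.5 ug/mL dispensed) in pH 7.5 Tris buffer was preincubated 30 min with compound, then given a substrate mix of 0.016 mM NADPH and 2 mM alpha-KG for 80 min at room temperature; remaining NADPH was read by diaphorase/resazurin fluorescence.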
GLS inh: qHTS for Inhibitors of Glutaminase (GLS). Glutaminase kidney isoform, mitochondrial (Homo sapiens), O94925. hit rate 0.21% among 410,000. Potency, µM (highest dose often 45.5 µM), inactives show top-dose activity change, negative = inhibition, most hits filed as inhibitors. GLS enzymatic activity, qHTS titration. AID 624170, 2012; note: potency is the fitted concentration of half-maximal effect; % is set by controls: 0 for no effect and ±100 for the full control effect
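Two-point fluorescence kinetic (t0, 30 min RT) for hKGA; glutamate detected via glutamate oxidase–HRP–Amplex Red. Substrate: 1 mM L-glutamine solution; buffer 45 mM KH2PO4, pH 8.2.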
TrxR1 substrate: qHTS Assay for Substrates of Mammalian Selenoprotein Thioredoxin Reductase 1 (TrxR1): qHTS; hit rate 0.01% among 390,000; Potency, µM (highest dose often 114 µM), for inactives: at the highest dose activity change, negative = substrate turnover; purified TrxR1 substrate turnover, NADPH consumption readout; note: potency is the fitted concentration of half-maximal effect; % is set by controls: 0 for no effect and ±100 for the full control effect; nearly all actives have a fitted effect of over 50% in size
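Rat TrxR1, dispensed at 90 nM, was prereduced with 400 uM NADPH (final) for 5 min at ~22 deg C, then incubated with compound 15 min before 400 uM selenite. A first-read NADPH fluorescence drop versus no-compound background flagged substrates.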
TrxR1 inh-1: qHTS Assay for Inhibitors of Mammalian Selenoprotein Thioredoxin Reductase 1 (TrxR1): qHTS | Thioredoxin reductase 1, cytoplasmic (Rattus norvegicus), O89049 | recombinant rTrxR1, NADPH fluorescence consumption, selenite substrate | Potency, µM (titrated, usually from 114 µM), for inactives: at the top dose activity change, negative = inhibition, usual class: inhibitors | hit rate 1% among 390,000 | AID 588453, 2011; note: potency is the fitted concentration of half-maximal effect; % is set by controls: 0 for no effect and ±100 for the full control effect; nearly all actives have a fitted effect of over 65% in size
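Rat TrxR1 (90 nM in the dispensed reagent) was pre-reduced with 400 uM NADPH for 5 min at room temperature, then incubated with compound for 15 min. After 400 uM selenite was added, NADPH fluorescence (Ex 340/Em 450 nm) was followed for 8 min.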
TRb SRC2 Alpha: Protein Interaction Secondary Assay for Inhibitors of the Interaction of Thyroid Hormone Receptor and Steroid Receptor Coregulator 2, Alpha Screen | shares compounds with TrxR1 inh-1 | AlphaScreen TRb LBD-SRC2 peptide binding, luminescence | Potency, µM | hit rate 50% among 30 | AID 2444, 2010; calls by dose curve
HepG2 viability: Cell Viability Secondary Assay for Inhibitors of the Interaction of Thyroid Hormone Receptor and Steroid Receptor Coregulator 2 | HepG2 viability, ATP luminescence (CellTiter-Glo), 72 h | Potency, µM | shares compounds with TrxR1 inh-1 | hit rate 50% among 40; calls by dose curve
AR-SRC2 inh: Androgen Receptor Selectivity Assay for Inhibitors of the Interaction of Thyroid Hormone Receptor and Steroid Receptor Coregulator 2; shares compounds with TrxR1 inh-1; AR-LBD Tx-SRC2-3 fluorescence polarization, 3 h; calls only; 25 tested, under 10 active; AID 2448, 2010; call rule not given here
PPARg-DRIP2 inh: PPAR gamma Selectivity Assay For Inhibitors of the Interaction of Thyroid Hormone Receptor and Steroid Receptor Coregulator 2 | Potency, µM | shares compounds with TrxR1 inh-1 | 25 tested, under 10 active | PPARg LBD / Texas Red DRIP-2 peptide, fluorescence polarization, 3 h; calls by dose curve
VDR SRC2 FP: Vitamin D Receptor Selectivity Assay for Inhibitors of the Interaction of Thyroid Hormone Receptor and Steroid Receptor Coregulator 2 | AID 2455, 2010 | 25 tested, under 10 active | VDR LBD/SRC2-3 peptide, fluorescence polarization, 3 h | Potency, µM | shares compounds with TrxR1 inh-1; calls by dose curve
TRb SRC2 FluoFP: Secondary Confirmation Assay for Inhibitors of the Interaction of Thyroid Hormone Receptor and Steroid Receptor Coregulator 2, Fluorescein Fluoroprobe; TRb LBD / fluorescein-SRC2 peptide, fluorescence polarization; 20 tested, under 10 active; Potency, µM; AID 2487, 2010; shares compounds with TrxR1 inh-1; call rule not given here
GR counterassay: qHTS Assay for Inhibitors of Mammalian Selenoprotein Thioredoxin Reductase 1 (TrxR1): Counterassay in Glutathione Reductase (GR). purified GR, DTNB reduction absorbance 405 nm kinetic. activity change, negative = inhibition, % at 57.1 µM. shares compounds with TrxR1 inh-1. 55 tested, under 10 active
TrxR1 inh-2: qHTS Assay for Inhibitors of Mammalian Selenoprotein Thioredoxin Reductase 1 (TrxR1): Hit Validation in Primary Screen; shares compounds with TrxR1 inh-1; recombinant TrxR1, NADPH fluorescence consumption, selenite substrate; Potency, µM, actives largely listed as inhibitors; hit rate 50% among 55; AID 652023, 2013
TrxR1 insulin MOA: qHTS Assay for Inhibitors of Mammalian Selenoprotein Thioredoxin Reductase 1 (TrxR1): Insulin MOA Assay; TrxR1 Trx-coupled insulin reduction, NADPH absorbance 340 nm; hit rate 20% among 55; shares compounds with TrxR1 inh-1; Potency, µM; AID 652037, 2013;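 active = compounds with a measured potency under 100 micromolar; inconclusive = filed, but no rule given; inactive = potency at or above that, or unmeasurable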
TrxR1 inh-3: qHTS Assay for Inhibitors of Mammalian Selenoprotein Thioredoxin Reductase 1 (TrxR1): DTNB Assay; shares compounds with TrxR1 inh-1; purified TrxR1, DTNB reduction, A412; Potency, µM; hit rate 90% among 55;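 active = a half-inhibiting concentration could be measured and was below 100 µM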
* marks the source's active call; other numbers are inactive results; [ ] = dose if it differs, or a comment. Unless noted, calls come from the whole dose curve; as a rule, active = well fitted curve in the direction sought with a large enough effect; inconclusive = small, poorly fitted or top-dose-only effect, or another doubt; inactive = no such curve, though single readings can be large; an effect the other way counts as inactive or inconclusive.

COC(=O)c1ccccc1S(=O)(=O)N(Cc1ccco1)Cc1cc2cc(OC)ccc2[nH]c1=O was read as PKM2 activator 10%, LDHA inh -6, mIDH1 inhibitor 11%, GLS inh -2%, TrxR1 substrate 24%, TrxR1 inh-1 10µM*, GR counterassay 0, TrxR1 inh-2 6*, TrxR1 insulin MOA inactive and TrxR1 inh-3 7.4µM*.
For COc1cc(C(c2nnnn2C(C)(C)C)N2CCN(c3nc4ccccc4s3)CC2)ccc1O (stereo not given) the results were PKM2 activator 25µM*, LDHA inh -5, mIDH1 inhibitor 1%, GLS inh 0%, TrxR1 substrate 10%[57.1 µM], TrxR1 inh-1 13µM*, GR counterassay -3, TrxR1 inh-2 inconclusive, TrxR1 insulin MOA inactive and TrxR1 inh-3 0.16µM*.
CCCc1cc(-n2ccnc2C)n2c(nc3ccccc32)c1C#N was read as LDHA inh 2, mIDH1 inhibitor 6%, GLS inh 6%, TrxR1 substrate 6% and TrxR1 inh-1 4%.
O=C1Nc2ccccc2/C1=C/C(=O)c1cccs1 was read as PKM2 activator 8%, LDHA inh -4, mIDH1 inhibitor 2%, GLS inh 26%, TrxR1 substrate -5% and TrxR1 inh-1 -67%.
For CC(=O)c1cccc(NC(=O)C(C)OC(=O)c2ccc(S(C)(=O)=O)c([N+](=O)[O-])c2)c1 (stereo not given) the results were LDHA inh 0, TrxR1 substrate 1%, TrxR1 inh-1 7.1µM*, TRb SRC2 Alpha 40µM*, HepG2 viability inconclusive, AR-SRC2 inh inactive, PPARg-DRIP2 inh inconclusive, VDR SRC2 FP inconclusive and TRb SRC2 FluoFP 62µM*.
O=C(Nc1ccccc1)Nc1ccc(Oc2ncnc3cc(Cl)ccc23)nc1 was read as PKM2 activator -8%, LDHA inh -9, mIDH1 inhibitor 4%, GLS inh 1%, TrxR1 substrate 7% and TrxR1 inh-1 27%.
O=C(COC(=O)c1ccc2ncsc2c1)NC(=O)C1CCCCC1 was read as LDHA inh 2, TrxR1 substrate -1%, TrxR1 inh-1 7%, TRb SRC2 Alpha inactive, HepG2 viability 20µM* and TRb SRC2 FluoFP inactive.
CCC(C)(C)n1nnnc1C(c1ccc(O)cc1)N1CCc2ccccc2C1 (stereo not given) was read as PKM2 activator 0%, LDHA inh -1, mIDH1 inhibitor -3%, GLS inh 4%, TrxR1 substrate 7%[57.1 µM], TrxR1 inh-1 16µM*, GR counterassay -21, TrxR1 inh-2 7.5*, TrxR1 insulin MOA inactive and TrxR1 inh-3 0.24µM*.
Screening CS(=O)(=O)c1ccc(C(=O)OCC(=O)NC(=O)C2CCCCC2)cc1[N+](=O)[O-] returned PKM2 activator 0%, LDHA inh 2, mIDH1 inhibitor 3%, GLS inh -2%, TrxR1 substrate 22%, TrxR1 inh-1 3.2µM*, TRb SRC2 Alpha 0.6µM*, HepG2 viability 23µM*, AR-SRC2 inh inactive, PPARg-DRIP2 inh 22µM*, VDR SRC2 FP inactive and TRb SRC2 FluoFP 11µM*.
`COCCn1nnnc1C(c1ccc(O)c(OC)c1)N1CCc2ccccc2C1` (stereo not given) gave PKM2 activator 13%, LDHA inh 9, mIDH1 inhibitor 3%, GLS inh 33%, TrxR1 substrate 20%[57.1 µM], TrxR1 inh-1 5.6µM*, GR counterassay 0, TrxR1 inh-2 4.7*, TrxR1 insulin MOA inactive and TrxR1 inh-3 0.27µM*.
For COc1ccc(C#Cc2c(-c3ccccc3)n(C)c3ccccc23)cc1 the results were LDHA inh 6, mIDH1 inhibitor 0%, GLS inh -1%, TrxR1 substrate 22%[57.1 µM] and TrxR1 inh-1 inconclusive.
Screening CCN(CC)C(=O)c1cc(-c2ccc(C)s2)nc2ccccc12 returned LDHA inh 15.
